Some test systems named below: DU-145 prostate; K-562 leukemia; MALME-3M melanoma; MDA-MB-231 breast; RXF 393 renal; SF-268 CNS; SF-295 CNS; SF-539 CNS; UACC-257 melanoma; M14 melanoma.
What all share (assay): NCI-60 one-dose screen, 48 h (100 = growth as untreated, 0 = no growth, -100 = all killed)
What all share (details): 10 µM unless noted

About 83,000 compounds went through this panel and 20% of them were active in at least one assay; those are over-represented in the sample as a whole.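 Interpretation: 100, growth as untreated; towards 0, rising growth inhibition; 0, no net growth; 0 to -100, cell death. Compounds scoring below 10 were considered active.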 Unmarked numbers belong to inactive results. Calls of active or inactive are those of the source.

In the case of `CN(C)[C@@H]1C(=O)C(C(N)=O)=C(O)[C@@]2(O)C(=O)C3=C(O)c4c(O)cc(CN5CCc6ccccc6C5)c(Cl)c4C[C@H]3C[C@@H]12`, the growth is -92.2% (active) in the test with DU-145 prostate; -73.6% (active) in the test on K-562 leukemia; -52.5% (active) in the test with MALME-3M melanoma; -74.4% (active) in the test on MDA-MB-231 breast; -82.2% (active) in the test with RXF 393 renal; -74.9% (active) in the test on SF-268 CNS. Besides, the growth in the test on SF-295 CNS was -88.9% (active); in the test with SF-539 CNS it was -84.6% (active); with UACC-257 melanoma, -62% (active); in the test with M14 melanoma, -71.2% (active).

Take `COc1cc2cc(c1Cl)N(C)C(=O)C[C@H](OC(=O)[C@H](C)N(C)C(=O)CCS)C[C@]1(C)O[C@H]1[C@H](C)[C@@H]1C[C@@](O)(NC(=O)O1)[C@H](OC)/C=C/C=C(\C)C2`: the growth in the test with DU-145 prostate was 2.17% (active); in the test on K-562 leukemia, 11.7%; in the test with MALME-3M melanoma, 64.3%; with MDA-MB-231 breast, 17.8%; in the test with RXF 393 renal, 43.6%; in the test on SF-268 CNS, 37.1%. In addition, the growth was 3.96% (active) in the test with SF-295 CNS, -17.1% (active) with SF-539 CNS, 69.3% in the test with UACC-257 melanoma and 1.73% (active) with M14 melanoma.

As for `C=C(C)[C@@H]1CC[C@]2(C(=O)n3ccnc3)CC[C@]3(C)[C@H](CC[C@@H]4[C@@]5(C)CCCNC(C)(C)[C@@H]5CC[C@]43C)[C@@H]12`, the growth was 37% in the test with DU-145 prostate; -38.4% (active) with K-562 leukemia; -74.4% (active) in the test on MALME-3M melanoma; 20.5% in the test on MDA-MB-231 breast; 10.8% in the test with RXF 393 renal; 59.4% in the test on SF-268 CNS. Besides, the growth in the test with SF-295 CNS was -54.7% (active); in the test on SF-539 CNS, 24.6%; in the test with UACC-257 melanoma it was 5.14% (active); with M14 melanoma, -78.6% (active).

`O=CN1N=C(c2ccc3c(c2)OCO3)CC1c1cccc(Nc2ccnc3cc(C(F)(F)F)ccc23)c1` (stereo not given): the growth in the test on DU-145 prostate was 86.4%; in the test with K-562 leukemia it was 37%; in the test on MALME-3M melanoma, 101%; with MDA-MB-231 breast, 78.2%; in the test on RXF 393 renal, 86.4%; in the test with SF-268 CNS it was 65.4%. For the same molecule, the growth is 83.1% with SF-295 CNS, 90.5% in the test on SF-539 CNS, 86.8% in the test on UACC-257 melanoma and 78.6% in the test with M14 melanoma.

In the case of `O=C(O)CCNC1CCCCC1`, the growth in the test with DU-145 prostate was 112%; in the test with K-562 leukemia it was 100%; with MALME-3M melanoma it was 144%; with MDA-MB-231 breast, 100%; in the test on RXF 393 renal, 137%; in the test with SF-268 CNS, 97.8%. Further, the growth in the test with SF-295 CNS was 131%; in the test with SF-539 CNS it was 95.7%; in the test with UACC-257 melanoma, 20.9%; in the test on M14 melanoma, 93.3%.

As to `Nc1c(C(=O)Nc2cccc3ccccc23)sc2nc3c(cc12)CCCCC3`, the growth with DU-145 prostate is 18.4%; with K-562 leukemia, 8.68% (active); in the test on MALME-3M melanoma, 75.7%; in the test on MDA-MB-231 breast it was 49.4%; with RXF 393 renal, 17.5%; in the test with SF-268 CNS, 46.3%. Moreover, the growth was 21.1% in the test on SF-295 CNS, -1.19% (active) in the test with SF-539 CNS, 63% in the test on UACC-257 melanoma and 1.3% (active) in the test on M14 melanoma.

Regarding `O=C1C(=O)c2c(nc3ccc(C(F)(F)F)cn23)-c2ccccc21`, the growth in the test on DU-145 prostate was -96.3% (active); in the test with K-562 leukemia, -41.9% (active); with MALME-3M melanoma, -97.3% (active); with MDA-MB-231 breast, -22.7% (active); in the test with RXF 393 renal, -94.8% (active); with SF-268 CNS, -78.7% (active). In addition, the growth in the test with SF-295 CNS was -96.5% (active); with SF-539 CNS it was -97.4% (active); with UACC-257 melanoma, -97.1% (active); with M14 melanoma, -79.5% (active).

`COC(=O)c1ccc2c(c1)NC(=O)[C@@H]1CCCN21`: the growth in the test with DU-145 prostate is 106%; in the test with K-562 leukemia, 96.7%; in the test on MALME-3M melanoma, 105%; with MDA-MB-231 breast, 97.3%; in the test on RXF 393 renal it was 106%; in the test with SF-268 CNS, 94.7%. For the same molecule, the growth in the test with SF-295 CNS is 100%; in the test on SF-539 CNS it was 93.8%; in the test on UACC-257 melanoma, 98.3%; with M14 melanoma, 102%.

`COc1ccc2oc(=O)cc(-c3nc4ccc(N)cc4[nH]3)c2c1`: the growth in the test with DU-145 prostate is 97.5%; in the test with K-562 leukemia, 119%; in the test on MALME-3M melanoma, 121%; with MDA-MB-231 breast, 74.2%; in the test on RXF 393 renal it was 95.1%; with SF-268 CNS, 87.5%. For the same molecule, the growth in the test on SF-295 CNS is 90.2%; in the test with SF-539 CNS, 82.3%; in the test with UACC-257 melanoma it was 132%; with M14 melanoma it was 114%.

For the molecule `COc1cc(/C=C/C(=O)/C=C/c2cc3ccc(Cl)cc3n(Cc3ccccc3)c2=O)ccc1O`, the growth in the test on DU-145 prostate was -35.1% (active); in the test on K-562 leukemia, 3.2% (active); in the test on MALME-3M melanoma it was 4.83% (active); in the test on MDA-MB-231 breast, -16.7% (active); with RXF 393 renal, -79.9% (active); in the test on SF-268 CNS, 13.7%. For the same molecule, the growth in the test with SF-295 CNS was 5.91% (active); in the test with SF-539 CNS, 9.94% (active); with UACC-257 melanoma, -13.9% (active); in the test with M14 melanoma, -11.3% (active).

For the molecule `O=c1c2ccccc2n(CC(O)CN2CCCC2)c2c(Br)cccc12` (stereo not given), the growth with DU-145 prostate was 105%; in the test with K-562 leukemia, 92.9%; in the test on MALME-3M melanoma, 125%; in the test on MDA-MB-231 breast, 129%; in the test on RXF 393 renal, 98.9%; with SF-268 CNS it was 94.8%. The growth in the test on SF-295 CNS is 106%; in the test on SF-539 CNS it was 94.9%; in the test with UACC-257 melanoma, 98.6%; in the test on M14 melanoma, 98.7%.

As to `COc1ccc2c(c1)OC13Oc4cc(OC)ccc4C=C1CCCCC3=C2`, the growth in the test with DU-145 prostate is 104%; in the test on K-562 leukemia it was 88.7%; in the test on MALME-3M melanoma, 97.9%; with MDA-MB-231 breast, 93.8%; in the test on RXF 393 renal it was 87.5%; in the test with SF-268 CNS, 90.7%. For the same molecule, the growth in the test with SF-295 CNS is 96.8%; in the test on SF-539 CNS it was 98.4%; in the test with UACC-257 melanoma, 78.6%; in the test on M14 melanoma it was 90.4%.

As to `c1ccc2c3c([nH]c2c1)C(c1ccc(C2NCCc4c2[nH]c2ccccc42)cc1)NCC3` (stereo not given), the growth was -35.1% (active) in the test on DU-145 prostate; -57.6% (active) in the test on K-562 leukemia; -50.3% (active) in the test with MALME-3M melanoma; -56.2% (active) in the test with MDA-MB-231 breast; 33.9% in the test with RXF 393 renal; -29.2% (active) in the test with SF-268 CNS. For the same molecule, the growth in the test with SF-295 CNS is -72.2% (active); with SF-539 CNS, -15.5% (active); in the test on UACC-257 melanoma, -41.7% (active); with M14 melanoma it was -84.9% (active).

For the origin of these results see PubChem BioAssay (NCI).
